# A selection: hits, their analogues and other compounds. The true share with any hit is near 1.3%.
# PKA-R1A act = activators of PKA-R1A holoenzyme, primary screen, biochemical, fluorescence polarization, Cy5-IP20, bovine R1A, mouse PKAc; cAMP-dependent protein kinase type I-alpha regulatory subunit (Bos taurus) + …; AID 504707, 2011; activation, % at 11.4 µM; PKA-R1A dissociation; scaled: DMSO 0%, 113 µM cGMP 100%; 340,000 compounds, 0.083% hits;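 active means percent activation above the mean of all tested compounds plus 3 SD, cut at about 19% in these data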;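 further: higher means more PKAc released from R1A so a rise in polarization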
# PKA-R2B act = activators of PKA-R2B holoenzyme, primary screen, biochemical, fluorescence polarization, Cy5-IP20, human. activation, % at 11.4 µM. 340,000 compounds, 0.079% hits. PKA-R2B holoenzyme dissociation; R2B truncated from residue 108, S112A mutant; 0% DMSO only, 100% 113 µM cGMP;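 active means activation above a cutoff set at the mean over all compounds plus 3 SD, cut at about 18% in these data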;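 further: higher means more holoenzyme dissociation and a rise in polarization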
# Neddylation inh = inhibitors of cullin neddylation, primary screen, biochemical, TR-FRET, uHTS, NAE and Ubc12; AID 651699, 2012; inhibition, % at 25 µM; 360,000 compounds, 0.58% hits; NEDD8-conjugating enzyme Ubc12 (Homo sapiens) + NEDD8-activating enzyme E1 regulatory …; in the data active means inhibition above about 36%
# Rpn11 block = Rpn11 (PSMD14) deubiquitinase inhibitors, primary screen, biochemical, fluorescence polarization, uHTS | human 26S proteasome, Ub4-pepOG fluorescence polarization; 20S core pre-blocked with epoxomicin | calls only at 20 µM | 360,000 compounds, 0.59% hits | AID 588493, 2011;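 active means inhibition at 20 µM, scaled to each plate's controls, above about 33%, limit read from the data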
# Rpn11 confirm = Rpn11 (PSMD14) deubiquitinase inhibitors, confirmation, biochemical, fluorescence polarization, single concentration; inhibition, % at 20 µM; shares compounds with Rpn11 block; purified human 26S proteasome, Ub4-pepOG fluorescence polarization; proteasome pretreated with epoxomicin; AID 602318, 2012; 1,900 compounds, 29% hits
# MMP-2 counter = MMP-2 enzyme inhibition, confirmation, counter-screen for RPN11 inhibitor project, biochemical, fluorescence, single concentration; AID 602330, 2012; shares compounds with Rpn11 block; recombinant MMP-2, FRET peptide cleavage fluorescence; inhibition, % at 20 µM; 1,900 compounds, 4% hits;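 further: human MMP-2 activated beforehand with APMA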
# Thrombin FP = bovine thrombin protease inhibition, confirmation, counter-screen for Rpn11 inhibitor project, biochemical, fluorescence polarization, single concentration. shares compounds with Rpn11 block. bovine thrombin cleavage of Ub4-pepOG. inhibition, % at 20 µM. 1,900 compounds, 13% hits;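 active means mean inhibition at least 40% at 20 µM, or signal 3 deviations below plate average, so some actives read negative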;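 further: plate controls were thrombin with DMSO for no effect and buffer wells lacking thrombin for full effect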
# Target sequence (P00735 whole entry, looked up): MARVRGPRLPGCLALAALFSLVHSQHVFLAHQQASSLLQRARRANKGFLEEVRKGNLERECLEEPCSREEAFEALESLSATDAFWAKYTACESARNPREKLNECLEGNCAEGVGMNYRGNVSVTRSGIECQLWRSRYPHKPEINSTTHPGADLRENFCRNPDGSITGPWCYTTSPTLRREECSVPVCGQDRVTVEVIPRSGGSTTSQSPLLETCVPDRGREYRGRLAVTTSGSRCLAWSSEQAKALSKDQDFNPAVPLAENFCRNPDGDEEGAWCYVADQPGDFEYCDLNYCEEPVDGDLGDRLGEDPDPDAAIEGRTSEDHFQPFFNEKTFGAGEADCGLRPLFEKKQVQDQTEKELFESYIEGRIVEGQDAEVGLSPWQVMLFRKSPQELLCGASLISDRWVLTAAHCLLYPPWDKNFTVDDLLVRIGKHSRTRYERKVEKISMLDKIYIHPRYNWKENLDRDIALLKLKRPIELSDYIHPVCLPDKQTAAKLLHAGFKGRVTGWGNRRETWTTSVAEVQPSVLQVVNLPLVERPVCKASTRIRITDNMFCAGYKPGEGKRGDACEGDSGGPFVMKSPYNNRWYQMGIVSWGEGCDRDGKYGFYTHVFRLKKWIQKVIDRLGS
# * = called active by the depositor; i = inactive; · = no result given; + = active, no number. Unless noted, no stated cut-off is given here; in the data, active means inhibition above about 40%; inactive means the rest.
SMILES,PKA-R1A act,PKA-R2B act,Neddylation inh,Rpn11 block,Rpn11 confirm,MMP-2 counter,Thrombin FP
c1ccc(-c2nc3ccccc3o2)nc1,7,2,27,i,·,·,·
CCc1nnc(NC(=O)c2ccc(COc3ccccc3Cl)o2)s1,5,14,7,i,·,·,·
S=C1N(c2ccccc2)C(c2ccc(Br)cc2)N2CCCN12 (stereo not drawn),-6,-2,-11,i,·,·,·
CCCCCCCCCCCCCCCCn1cc[n+](C)c1,-3,-10,20,+,·,·,·
Cc1ccc(-n2nc3c(N4CCC(C(=O)NCCc5ccccc5C)CC4)nnc(C)c3c2C)cc1,-20,2,-18,i,·,·,·
CCCCCC1CCC(C(=O)NCCN2CCOCC2)CC1 (stereo not drawn),7,6,0,i,·,·,·
Cc1csc(SCC(=O)Nc2ccccc2C)n1,-11,-7,-7,i,·,·,·
CC(=O)N1CCc2cc(N=NC3=C(O)CCCC3=O)ccc21,-9,-13,-99,+,51*,-7,22
Cc1ccc(CNC(=O)c2ccccc2N)cc1,7,-2,·,i,·,·,·
Cc1ccc(CNC(=O)c2nnn(CC(=O)Nc3cc(C)cc(C)c3)c2N)cc1,-6,4,5,+,51*,-31,-13
O=C(NC(=S)Nc1ccc(S(=O)(=O)Nc2nccs2)cc1)c1ccc(Br)o1,-8,1,-13,i,·,·,·
COc1ccc(NC(=O)c2c(C)noc2C(C)C)cc1S(=O)(=O)N1CCCCC1,2,-1,13,i,·,·,·
O=C(COC(=O)C1COc2ccccc2O1)NC1CCCCC1 (stereo not drawn),11,5,-4,i,·,·,·
CCOC1=C/C(=C/c2c(N)n3nc(CC(=O)N4CCCC4)sc3nc2=O)C=CC1=O,-11,-11,-34,+,35,23,38
CC(=O)Nc1ccc2c(c1)nc1n2CCOC1,-4,5,0,i,·,·,·
Cn1ccc2cc3c(cc21)CCN3C(=O)Nc1cccnc1,-8,-3,5,+,23,-362,-6
Cc1[nH]c2ccccc2c1C(=O)COC(=O)c1ccc2c(=O)n3c(nc2c1)CCC3,3,18,10,i,·,·,·
COc1cc(/C=C2\SC(=S)N(C(C(=O)O)c3ccccc3)C2=O)ccc1O (stereo not drawn),-5,-10,-45,+,56*,-15,73*
CSc1sc(-c2nnc(SCC(=O)Nc3ccc(Cl)cc3)n2C)c2c1C=CCC2,·,·,-204,+,2,-16,4
CC(C)(C)c1ccc(Oc2ccc(N)cn2)cc1,·,·,-9,+,-11,-27,-21
Cc1ccc(S(=O)(=O)N[C@H](C(=O)OCC(=O)NC(=O)Nc2ccc3c(c2)OCCO3)C(C)C)cc1,8,6,7,i,·,·,·
CCOC(=O)c1ccc(-c2ccc3oc(-c4ccsc4)cc(=O)c3c2)cc1F,-14,2,-236,+,-8,-21,-11
O=C(O)c1cccc(-n2cccc2/C=C2/NC(=O)N(c3cccc(Cl)c3)C2=O)c1,1,7,-8,i,·,·,·
COC(=O)C[C@H]1CC[C@H](NC(=O)c2cccc(F)c2)[C@@H](CO)O1,·,·,-3,·,·,·,·
CC1CCCC(NC(=O)CCS(=O)(=O)c2cc3c(cc2Cl)NC(=O)CO3)C1C (stereo not drawn),-2,-4,-3,+,-11,-7,-16
